In all, about 16,000 compounds went through this assay and about 5,700 (36%) were called active. Not shown: some 24% with an inconclusive outcome. The list shows a part of the results. Values without a mark were called inactive. The call rests on the fitted dose curve; in most records, active means well fitted curve in the direction sought with a large enough effect; inconclusive means small, poorly fitted or top-dose-only effect, or effect the other way; inactive means no such curve, though single readings can be large or run the other way.
On the % scale 0 is the no-effect control and ±100 the full control effect.

Cytochrome P450 1A2 (Homo sapiens), sequence (P05177 whole entry, looked up): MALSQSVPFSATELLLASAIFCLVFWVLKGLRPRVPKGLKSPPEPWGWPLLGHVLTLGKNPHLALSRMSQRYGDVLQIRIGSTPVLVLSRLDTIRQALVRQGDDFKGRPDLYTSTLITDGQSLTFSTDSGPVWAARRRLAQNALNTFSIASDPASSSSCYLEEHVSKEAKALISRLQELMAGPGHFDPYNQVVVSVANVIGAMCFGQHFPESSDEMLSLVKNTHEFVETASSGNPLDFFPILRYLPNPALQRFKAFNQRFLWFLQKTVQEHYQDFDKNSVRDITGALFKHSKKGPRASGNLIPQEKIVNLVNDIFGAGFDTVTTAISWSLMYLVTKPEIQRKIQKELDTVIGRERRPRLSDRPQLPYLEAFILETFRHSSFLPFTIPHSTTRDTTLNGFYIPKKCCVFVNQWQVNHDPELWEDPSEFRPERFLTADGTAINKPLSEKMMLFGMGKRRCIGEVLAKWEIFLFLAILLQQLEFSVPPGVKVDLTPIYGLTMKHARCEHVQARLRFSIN

The assay addresses Cytochrome P450 1A2 (Homo sapiens) (UniProt P05177). Nature of the assay: Cytochrome panel assay with activity outcomes. As to conditions: recombinant CYP, pro-luciferin dealkylation, luminescence, p450-cyp1a2; series mostly up to 57.1 µM; activity, negative = inhibition: at the top concentration.
Broadly, the AC50 is the concentration at which the activity in the assay is half-maximal. With `O=C(Nc1ccccc1)c1cc(-c2ccccc2Cl)no1`, the AC50 was 0.794 µM (active). For the compound `COCCCNC(=O)C(=O)N/N=C/c1ccc(OCC(=O)Nc2cccc(Cl)c2C)c(OC)c1`, the “activity, negative = inhibition” value is -23.7%. Same read-out and setting: under `CCOC(=O)c1cn(-c2nc(-c3ccc(Cl)cc3)cs2)c2c(F)c(N3CC(C)OC(C)C3)c(F)cc2c1=O` (stereo not given) stands -9.86%. On the same count and under the same terms, in the case of `N#Cc1ccc(CN2CCC3(CC2)CCN(C(=O)c2csnn2)CC3)cc1` it was 12.3%; in that of `COc1ccccc1OCCOc1ccc(/C=C2/C(=N)N3OC(C)=CC3=NC2=O)cc1OC`, -4.69%. As to `COC(=O)[C@@]1(Cc2ccc(OC)cc2)[C@H]2c3cc(C(=O)N4CCCC4)n(Cc4ccc(C(F)(F)F)nc4)c3C[C@H]2CN1C(=O)c1ccccc1`, the “activity, negative = inhibition” value was -14.5%.

`O=C(Nc1ccccc1)N1CCOCC1`: the “activity, negative = inhibition” value was -29.9%.

Turning to `CCCCCOc1ccc(NC(=O)C(=O)NCCC2=CCCCC2)cc1`, the “activity, negative = inhibition” value is 2.05%. On the same count and under the same terms, under `Cc1ccc(S(=O)(=O)N(CC(=O)NCCC2=CCCCC2)Cc2ccccc2F)cc1` stands -16.5%; under `COc1ccc(OC)c(C(=O)CN2C(=O)NC(C)(c3ccccc3)C2=O)c1` (stereo not given), -19.8%.

As to `CCN(CC)CC[n+]1ccc2c(C)c3[nH]c4ccc(O)cc4c3c(C)c2c1`, the AC50 is 3.16 µM (active). With `CCc1ccc(-c2csc(NC(=O)C3CCCO3)c2C(=O)OC(C)C)cc1` (stereo not given), the AC50 is 7.08 µM (active). Take `CCOC(=O)[C@@H](O)Cc1cnc2ccccc2n1`: the concentration at half-maximal activity (AC50) is 3.16 µM (active). Regarding `COc1cccc(-c2nccc(NCc3ccccc3OC)n2)c1`, the concentration at half-maximal activity (AC50) is 1.26 µM (active). Same read-out and setting: in the case of `CCOC(=O)CN1C(=O)Nc2ccc(Br)cc2C1c1ccccc1` (stereo not given) it was 3.16 µM (active). With `CCOc1cc(CN2CCN(c3ccc(C(C)=O)cc3)CC2)ccc1OC`, the “activity, negative = inhibition” value was 0.863%. The same measure, in the same setting: under `CCOc1ccc(CNC(=O)C2CCC(=O)N2C2CCCC2)cc1OC` (stereo not given) stands -20.8%. Same read-out and setting: under `O=C(O)c1cc(N=Cc2ccccc2O)cc(C(=O)O)c1` stands -12.6% [at 11.4 µM]. As to `c1nc(NCCN2CCOCC2)c2cc(-c3ccoc3)ccc2n1`, the AC50 was 12.6 µM (active). Turning to `O=C(O)[C@@H]1[C@@H](C(=O)NCc2ccccn2)[C@@H]2C=C[C@@H]1O2`, the “activity, negative = inhibition” value was -0.104% [at 2.29 µM].

With `C[C@@](N)(/C=C\c1ccccc1)C(=O)O`, the activity, negative = inhibition is -17.1% [at 11.4 µM]. For `Cc1cc(C)c(/C=C2/C(=O)Nc3ccccc32)[nH]1`, the AC50 is 0.794 µM (active). Consider `C[C@@H]1C[C@@H]2[C@H]3CCC4=CC(=O)C=C[C@]4(C)[C@]3(F)[C@@H](O)C[C@]2(C)[C@@]1(O)C(=O)CO`, for which the “activity, negative = inhibition” value was -7.24% [at 25.6 µM]. The same measure, in the same setting: under `O[C@@H]1[C@@H](OCc2ccccc2)OC[C@H](O)[C@@H]1O` stands -15.1% [at 11.4 µM].

On to `COc1ccc(CCN(C(=O)C(F)(F)F)C(C(=O)NC2CCCC2)c2cccs2)cc1` (stereo not given), for which the half-maximal activity concentration (AC50) is 12.6 µM (active).

Consider `COc1ccc(C(=O)CN2C(=O)NC(C)(c3ccccc3)C2=O)cc1OC` (stereo not given), for which the “activity, negative = inhibition” value was -23.5%. For the compound `N[C@@H](C(=O)O)c1cc(O)ccc1Cl`, the AC50 was 15.8 µM (active).

With `CC(=O)Nc1ccc(S(=O)(=O)NC(CC(=O)NCCC2=CCCCC2)C(C)C)cc1` (stereo not given), the “activity, negative = inhibition” value was -6.14%. As to `COC(=O)N1CCC2(CC1)CN(C(=O)Nc1ccccc1)C2`, the “activity, negative = inhibition” value was -10.2%.

On to `C/C(CCN1CCCCc2nc(C)c(C)cc21)=N\O[C@@H](C)CN1CCCc2nc(C)c(C)cc21`, for which the activity, negative = inhibition was -40.3% [at 11.4 µM]. Take `Cc1nc(/N=C(\N)Nc2ccccc2)nc2ccccc12`: the AC50 was 5.01 µM (active). The same measure, in the same setting: under `COc1cccc(-c2cc(NCc3ccccc3OC)ncn2)c1` stands 1.26 µM (active); under `Cc1ccc(NCC(=O)N/N=C/c2ccc(OC(=O)c3ccco3)cc2)cc1`, 7.08 µM (active); under `O=c1oc2ccccc2cc1-c1csc(NN=C2CCCCC2)n1`, 0.891 µM (active).

Consider `C[C@@H](C(=O)Nc1ccc2ccccc2c1)[C@@H]1C[C@@]1(C)[C@@H](N)c1ccccc1`, for which the AC50 was 15.8 µM (active). With `C[C@@H](c1ccccc1)N1C(=O)[C@H]2[C@@H]3[C@H](O)C=CC(=O)[C@H]3CC[C@H]2C1=O`, the activity, negative = inhibition is -9.41% [at 11.4 µM].

On to `CN1CCN(c2ncc3nc(-c4ccc(F)cc4)c(=O)n(C4CC4)c3n2)CC1`, for which the half-maximal activity concentration (AC50) is 12.6 µM (active). In the case of `Cc1cc(C(F)F)n2nc(C(=O)Nc3sc4c(c3C#N)CCC(C)C4)nc2n1` (stereo not given), the “activity, negative = inhibition” value is -23.3%.

For `CCc1ccc(NC(=O)C2CCN(S(=O)(=O)c3c(C)[nH]c(=O)[nH]c3=O)CC2)cc1`, the “activity, negative = inhibition” value is -6.06%. Consider `Cc1nc2ncnn2c(C)c1CCC(=O)NCCC1=CCCCC1`, for which the “activity, negative = inhibition” value is -4.9%. As for `O=C(Nc1ccc(Cl)cc1)N1CCc2[nH]c3ccccc3c2C1`, the concentration at half-maximal activity (AC50) is 3.55 µM (active).

On to `C/C(CCN1CCc2nc(-c3ccccc3)c(-c3ccccc3)cc2C1)=N\O[C@@H](C)c1cn([C@@H]2COC[C@@H]2O)nn1`, for which the activity, negative = inhibition was -3.92% [at 11.4 µM]. In the case of `O=C(O)CP(=O)(O)O`, the AC50 entry was “inactive”. Take `CCOc1ccc(/C(O)=C2/C(=O)C(=O)N(CCCn3ccnc3)C2c2cccs2)cc1Cl` (stereo not given): the AC50 is 15.8 µM (active). As for `O=C1NCC2=C1C(c1ccc(Br)cc1)Nc1ccccc1N2` (stereo not given), the AC50 is 17.8 µM (active). Still for that read-out and setting: in the case of `Cc1cc(C)n(-c2nc(SCCN(C)C)c3c4c(sc3n2)CCCC4)n1` it was 14.1 µM (active).

With `Cc1ccccc1-c1cc(-c2ccccc2O)on1`, the AC50 is 2.51 µM (active).

In the case of `C/C=C\C1=C(CO)[C@H](O)[C@H]2OC2[C@@H]1O` (stereo not given in full), the activity, negative = inhibition was -5.28% [at 11.4 µM]. For the compound `C=CCOc1ccc(CNC(C)(C)CO)cc1OCC`, the “activity, negative = inhibition” value was -3.94%. The same measure, in the same setting: under `CC(C)(C)NC[C@H](O)COc1cccc2[nH]c(=O)[nH]c12` stands -2.92%.
